“And” between values parts separate entries of the source, which are not always exact repeats. Identical values can stand only once. More than one record can exist for a structure, and the calls need not agree. The source made the active and inactive calls. How the source made its calls: active means hit-call score of the fitted dose curve at least 0.9, where 1 is the maximum; inactive means score below 0.9.
Assay: BSK_BT_PBMCCytotoxicity: PBMC Cytotoxicity Assessment in the BioMAP Diversity Plus: BT Assay (AID 2284225)
Details: primary human B cells with PBMC
Procedure: BSK_BT is a cell-based, multiplexed-readout assay that uses B cell and peripheral blood mononuclear cells, a human vascular primary cell co-culture, with measurements taken at 24 hours after chemical dosing in a microplate: 96-well plate.BSK_BT_PBMCCytotoxicity is an assay component measured in the BSK_BT assay. It measures dehydrogenase activity, a form of viability reporter, as detected with fluorescence intensity signals by Alamar Blue Reduction technology.Data from the assay component BSK_BT_PBMCCytotoxicity was analyzed at the endpoint, BSK_BT_PBMCCytotoxicity, in the positive analysis fitting direction relative to DMSO as the negative control and baseline of activity. Using a type of viability reporter, gain or loss-of-signal activity can be used to understand cellular changes in viability. To generalize the intended target to other relatable targets, this assay endpoint is annotated to the 'cell cycle' intended target family, where the subfamily is 'cytotoxicity'.
The levels of cell surface (or secreted, indicated by the prefix "s") biomarker endpoints were measured by ELISA. Overt cytotoxicity to cells in confluent adherent cultures (all systems other than the BT system) was assessed by measuring total protein levels using sulforhodamine B (SRB) staining in parallel cultures at the time of biomarker measurements, indicated as SRB endpoints. For proliferation assays for adherent cell types, individual cell types are cultured at sub-confluence and relative cell numbers quantified by SRB staining at time points optimized for each system (48 h: 3C and CASM3C systems; 72 h: BT and HDF3CGF systems; 96 h: SAg system). SRB was performed by staining cells with 0.1% SRB after fixation with 10% TCA and reading wells at 560 nm.Viability and proliferation of PBMC (T cells) was quantified by Alamar Blue reduction for the SAg and BT systems. For PBMC viability (referred to as PBMC Cytotoxicity within the assay endpoint names), cells were plated (75,000/well in a 96-well plate) and then chemical samples added for 1 h before addition of activators, SEB and TSST-1 (20 ng/mL final concentration each). Cells were incubated for 90 h. Then, Alamar Blue (20 uL/well) (Invitrogen, Cat DAL1100) was added for 6 h, and the plates were read with a fluorescence microplate reader at 546/580 nm (excitation/emission). For PBMC proliferation, cells were plated and activated as above but incubated for only 16 h prior to addition of Alamar Blue. Plates were read after 6 h.

Row | SMILES | outcome | AC50
1 | CC1=CC2C3C=CC(C3)C2C1C (stereo not given) | inactive | 
2 | O=C(O)C(F)(F)C(F)(F)C(F)(F)OC(F)(F)F | inactive | 
3 | O=C(Cl)C(F)(F)C(F)(F)C(F)(F)C(F)(F)C(F)(F)C(F)(F)C(F)(F)F | inactive | 24.7 µM (active)
4 | C=C(C)C(=O)OCC(F)(F)C(F)(F)C(F)(F)C(F)F | inactive | 
5 | C[Si](Cl)(Cl)CCC(F)(F)C(F)(F)C(F)(F)C(F)(F)C(F)(F)C(F)(F)F | inactive | 
6 | CO[Si](C)(CCC(F)(F)C(F)(F)C(F)(F)C(F)(F)C(F)(F)C(F)(F)F)OC | inactive | 
7 | Nc1cc([N+](=O)[O-])cc(Cl)c1O | inactive | 
8 | CCOC(C=C(C)CCC=C(C)C)OCC | inactive | 
9 | Cc1ccc(S(=O)(=O)C(I)I)cc1 |  | 4.06 µM (active)
10 | C=CC(=O)OCC(F)(F)C(F)(F)C(F)(F)C(F)(F)C(F)(F)C(F)(F)C(F)(F)C(F)F |  | 32.5 µM (active) and 22.7 µM (active)
11 | O=S(=O)(Cl)C(F)(F)C(F)(F)C(F)(F)C(F)(F)C(F)(F)C(F)(F)C(F)(F)C(F)(F)F |  | 8.8 µM (active) and 16.2 µM (active)
12 | CCN(CC)c1ccc(C=O)cc1 | inactive | 
13 | CNS(=O)(=O)C(F)(F)C(F)(F)C(F)(F)C(F)(F)C(F)(F)C(F)(F)C(F)(F)C(F)(F)F | inactive | 
14 | OCC(F)(F)C(F)(F)C(F)(F)CO | inactive | 
15 | O=C(O)C(F)(F)OC(F)(F)C(F)(F)OC(F)(F)C(F)(F)OC(F)(F)F | inactive | 14.8 µM (active)
16 | O=C=NCc1cccc(CN=C=O)c1 | inactive | 
17 | NC(=O)C(F)(F)C(F)(F)C(F)(F)C(F)(F)C(N)=O | inactive | 
18 | O=S(=O)(O)CCC(F)(F)C(F)(F)C(F)(F)C(F)(F)C(F)(F)C(F)(F)C(F)(F)C(F)(F)F | inactive | 
19 | CC(C)CCCC(C)CCO (stereo not given) | inactive | 

Row | SMILES | outcome | AC50
20 | OC(O)C(F)(F)C(F)(F)F | inactive | 
21 | CC(C)(C)c1cc(CCC(=O)NCCCCCCNC(=O)CCc2cc(C(C)(C)C)c(O)c(C(C)(C)C)c2)cc(C(C)(C)C)c1O | inactive | 
22 | Cc1cnccn1 | inactive | 
23 | O=C(F)C1(F)C(F)(F)C(F)(F)C(F)(F)C(F)(F)C1(F)F | inactive | 
24 | O=C(O)C(F)(F)C(F)(F)C(F)(F)C(=O)O | inactive | 
25 | O=S(=O)(OCC(F)(F)F)C(F)(F)C(F)(F)C(F)(F)C(F)(F)F | inactive | 8.88 µM (active)
26 | O=C=Nc1cccc2c(N=C=O)cccc12 | inactive | 
27 | CCN(CC)c1ccc(C=O)c(O)c1 | inactive | 
28 | Cc1cc(C)c(O)c(C(C)(C)C)c1 | inactive | 
29 | O=C1c2c(O)ccc(Nc3ccc(CCO)cc3)c2C(=O)c2c([N+](=O)[O-])ccc(O)c21 |  | 20 µM (active)
30 | FC(F)(F)C(F)(F)C(F)(F)C(F)(F)C(F)(F)C(F)(F)C(F)(F)CCI | inactive | 
31 | CCN(CCO)S(=O)(=O)C(F)(F)C(F)(F)C(F)(F)C(F)(F)C(F)(F)C(F)(F)C(F)(F)C(F)(F)F | inactive | 
32 | NCC(F)(F)C(F)(F)C(F)(F)C(F)(F)C(F)(F)C(F)(F)F | inactive | 
33 | OCCCCC(F)(F)C(F)(F)C(F)(F)C(F)(F)F | inactive | 
34 | Brc1nc2ccccc2s1 | inactive | 
35 | Cc1cc(O)c(C(C)(C)C)cc1C(C)(C)C |  | 26.5 µM (active)
36 | FC(F)(F)C(F)(F)C(F)(F)C(F)(F)C(F)(F)C(F)(F)CC[Si](Cl)(Cl)Cl | inactive | 
37 | NC(=O)C(F)(F)C(F)(F)C(F)(F)C(F)F | inactive | 

From PubChem BioAssay (EPA / NIEHS)
